Experimental data published in ChEMBL document CHEMBL4513216, “Probing the Open Global Health Chemical Diversity Library for Multistage-Active Starting Points for Next-Generation Antimalarials” (ACS Infect Dis, 2020).
Screen size: about 69,000 compounds; about 8,600 (12%) showed an effect of 50% or more. The sample as a whole holds a higher share of strong results than the screen did.

These compounds were tested on Plasmodium berghei (assay: Screen against P. berghei liver stage (PbLuc), transformed with Luciferase, at 10uM). Details: tested at 10 uM.
Format: functional, HepG2

Row | Compound | INHIBITION
1 | CCCS(=O)(=O)NCC1OCCc2cn(CC3CCOCC3)nc21 (centres undefined) | 55.5%
2 | CC(c1ccccc1)N(C)C(=O)CN1CCCc2cccc(F)c21 (centres undefined) | 51.1%
3 | CC(NC(=O)Nc1nccs1)c1ccc(S(C)(=O)=O)cc1 (centres undefined) | 16.8%
4 | CC(C)CN1CC(C(=O)NCc2ccnc(-n3cccn3)c2)CC1=O (centres undefined) | 27.357%
5 | O=C1CCC(CCC(=O)N2CCC2c2cccs2)=NN1 (centres undefined) | 11.2%
6 | CC(C)COC(C)C(=O)NCc1ccccc1 (centres undefined) | -10.1%
7 | O=C1CC(NCc2ccncc2)CN1Cc1cccc(F)c1 (centres undefined) | 63.5%
8 | Cc1nc(C2(O)CCCNCC2)sc1CCOc1ccc(F)cc1 (centres undefined) | 47.2%
9 | CC(C)c1n[nH]c(C2CN(C(=O)Cn3ccccc3=O)CCO2)n1 (centres undefined) | 62.1%
10 | Cc1ncccc1NC(=O)C1=NOC2(CCN(Cc3nccs3)C2)C1 (centres undefined) | 9.1%
11 | Nc1nc(N)c2c(n1)OC1(CCN(C(=O)CC3CCNCC3)CC1)C2 | -13.13%
12 | Cc1nc(C2CCCN2C(=O)CC2CCCC2)ncc1C(N)=O (centres undefined) | 17.1%
13 | CN(C)CCCC(=O)N1C[C@@H]2CC[C@H]1CN(Cc1ccccc1)C2 | 11.2%
14 | CN1CC(=O)N(c2cnn(C)c2)CC12CCN(Cc1ccccc1)C2 (centres undefined) | 21.8%
15 | CN1CCN(c2ccc3ccc(C(=O)N4CCCO4)cn23)CC1 | 51.2%
16 | Cc1[nH]c2ccc(Cl)cc2c1CCNc1ncnc2c1CCNC2 | 92.5%
17 | CCN1CCCC(O)(CN(C)Cc2ccccc2F)C1 (centres undefined) | 8.46%
18 | CC(C)=CCC1(CO)CCCN(S(C)(=O)=O)C1 (centres undefined) | 28.7%
19 | O=C(c1ccccn1)N1CC(S(=O)(=O)c2ccc(Cl)cc2)C1 | -54.7%
20 | CSc1ccccc1C(=O)NCCCN1CCc2ccccc2C1 | 5.03%
21 | CCS(=O)(=O)N1CC[C@@H]2[C@H](CC1)N(CC(C)C)CCS2(=O)=O | -34.6%
22 | CN(C)c1cc(N2CCN(c3ccccn3)CC2)ncn1 | 41.1%
23 | Cc1sc2ncc(-c3ccnc(NC4CCN(C)CC4)n3)c(=O)n2c1C | 24.8%
24 | CCC1=N[C@@]2(CC[C@@H]3CN(CC)C[C@@H]32)C(=O)N1C | 23.1%
25 | COc1ccc(OC)c(CN(C)c2nc3c(cnn3C)c(=O)[nH]2)c1 | 4.3%
26 | O=C(c1ccc2c(c1)OCO2)N1CCCSCC1CN1CCCC1 (centres undefined) | 3.16%

Row | Compound | INHIBITION
27 | Cc1ccc(CN2C[C@@H](c3ccccc3)[C@@]3(CCNC3=O)C2)o1 | -2.46%
28 | CC(C)Nc1nc2c(c(NC3CC3)n1)CN(C(=O)Cc1ccsc1)CC2 | 83.7%
29 | O=C(C1CC(F)(F)C1)N1C[C@@H]2CN(Cc3ccsc3)CCO[C@@H]2C1 | 41.6%
30 | CC(=O)c1cnc(NCCN2CCCC2)nc1C | 33.1%
31 | COc1c(NC(=O)N(C)CCOc2ccccc2)c(C)nn1C | -24.6%
32 | OCCCNC1CCc2cc3c(cc21)OCCO3 (centres undefined) | -56.6%
33 | CN(C)c1cncc(C2CCCN2S(=O)(=O)c2cn(C)cn2)n1 (centres undefined) | 32.8%
34 | CCc1oc(C(=O)N2CCC(N(CC)C(C)=O)C2)cc1CN(CC)CC (centres undefined) | 19.4%
35 | c1ccc(OCC2CC3(CCN(c4ncccn4)CC3)CO2)nc1 (centres undefined) | -34%
36 | CCNC(=O)C1CCN(Cc2ccc(C(=O)Nc3cnns3)cc2)C1 (centres undefined) | 12.2%
37 | CC(C)Oc1ccccc1NC(=O)N1CCC(n2cncn2)CC1 | 56.6%
38 | O=C(Nc1cccnc1-n1cc(Cl)cn1)C1CCCCC1 | 52.6%
39 | CN1CCc2c(c(COc3cncnc3)nn2CC2CC2)C1 | 24.6%
40 | CC(=O)N(Cc1ncc(C)o1)C1CCN(Cc2nnc(C3CC3)o2)C1 (centres undefined) | 34.9%
41 | Cc1ccc(-c2cc(CNc3ncnc4c3CCNCC4)no2)cc1 | 93.1%
42 | Cc1nn(C)c2c(N(C)Cc3cccs3)nc(C3CC3)nc12 | -17.2%
43 | O=C1CN(C(=O)c2cccc(C(F)(F)F)c2)CC(O)CN1CC1CC1 (centres undefined) | 25.3%
44 | O=C(Cn1nc2c(cc1=O)CCCC2)NC(Cc1ccccc1)C(=O)O (centres undefined) | -30.4%
45 | COc1ncccc1CNC(=O)C1CC(=O)N(C)C1 (centres undefined) | 10.6%
46 | NCCc1c(-c2ccc(F)cc2)[nH][nH]c1=O | 39.1%
47 | CC(C)c1n[nH]c(C2CN(CCCS(C)(=O)=O)CCO2)n1 (centres undefined) | 0.914%
48 | O=C(c1ccc(Cl)o1)N1CCCN(Cc2cscn2)CC1 | 50.4%
49 | CCC(C)NC(=O)c1cc(Br)c2c(c1)OCCO2 (centres undefined) | 23.5%
50 | Nc1cc2c(nn1)CCN(C(=O)c1cccc3c1OCCO3)C2 | 44.2%
51 | CCC(NC(=O)c1nn(C)cc1C(=O)O)c1ccc(C)cc1C (centres undefined) | 32.3%
52 | NC(=O)c1cn2cc(-c3ccccc3Cl)n(CC3CC3)c(=O)c2n1 | 5.46%

Row | Compound | INHIBITION
53 | COc1cc(OC)cc(C(=O)N2CCOCC2c2[nH]ncc2C)c1 (centres undefined) | 46.25%
54 | CCn1c(C)cc(C(=O)N2C[C@@H](C(=O)O)[C@H](c3ccccc3C)C2)c1C | 0.33%
55 | Cc1ccc(-n2nnc(C(=O)O)c2C)c(C)c1 | 14.2%
56 | CN(CC(=O)NC(C)(C)C)C(=O)C1CC(c2cccc(F)c2)=NO1 (centres undefined) | -29.1%
57 | COc1ccc(-c2noc(C(CC(C)C)N3CCCCC3=O)n2)cn1 (centres undefined) | 51.7%
58 | COc1ccccc1OCC(=O)N1CCC[C@]2(C[C@@H](OC)CO2)C1 | 54.7%
59 | O=C(c1ccco1)N1CCC(n2nc(-c3ccco3)ccc2=O)CC1 | -8.12%
60 | FC(F)COc1ccccc1NCc1nnsc1Cl | 8.9%
61 | CC(C)c1nnc2n1CC(CNCc1nc3ccccc3o1)CC2 (centres undefined) | 13%
62 | Cc1ccc(CN2CCCn3nnc(COCC4CC4)c3C2)s1 | 23.3%
63 | Cc1c(Cl)cccc1NC(=O)CN(Cc1cccnc1)C(C)C | 73.2%
64 | c1ccc(Cc2noc(-c3ccc(NCC4COCCO4)nc3)n2)cc1 (centres undefined) | 12.02%
65 | c1cnc(N2CCOCC3(CN(Cc4nccs4)CCO3)C2)nc1 (centres undefined) | -34.7%
66 | O=C(O)c1ccc(C2CCCN(Cc3ccc(-c4cc[nH]n4)o3)C2)cc1 (centres undefined) | -10.4%
67 | COc1c(C2CCCN2C(=O)c2cc(C)on2)c(C)nn1C (centres undefined) | 14.1%
68 | CCO[C@@H]1CO[C@@]2(CCCN(C(=O)COc3ccccc3OC)C2)C1 | 15.8%
69 | CN(Cc1ccc(Cl)s1)C(=O)c1ccccc1OCC(N)=O | -93.8%
70 | CC(C)(CCS(C)(=O)=O)CNC(=O)NC1CCCCC1(C)C (centres undefined) | -11.1%
71 | CN1C(=O)CC(c2cnn(C)c2)C12CCN(C(=O)c1ccco1)CC2 (centres undefined) | 10.1%
72 | CCc1nnc(Nc2cc(C)nc(C3CCN(c4cnccn4)C3)n2)s1 (centres undefined) | 32.3%
73 | COCCn1cnnc1CNc1cc(C)nc2c(C)c(C)nn12 | 15.5%
74 | Cc1cc(=O)n2nc(-c3cccs3)nc2n1CC(=O)NC(C)C | 67.3%
75 | Cc1ccccc1-c1noc(-c2ccc(NCC3COCCO3)nc2)n1 (centres undefined) | 32.3%
76 | Cc1csc(CN2CCC[C@]3(C[C@H](OCC4CC4)CO3)C2)n1 | 1.48%
77 | CCO[C@@H]1CCN(C(=O)c2cnc(C)cn2)[C@@H]1Cc1cnn(C)c1 | 53.2%
78 | CC(C(=O)N1CCN(c2ncccn2)CC1)n1cncn1 (centres undefined) | 10%

Row | Compound | INHIBITION
79 | COc1ccc2c(ccn2CC(=O)Nc2n[nH]c(C(C)C)n2)c1 | 35.7%
80 | CN(C)CC1CN(Cc2coc(-c3cccc(F)c3)n2)CCO1 (centres undefined) | 11.2%
81 | O=C(c1ccncc1)N1CCN2C[C@H](Oc3cccc(F)c3)C[C@H]2C1 | 15.3%
82 | COc1ccccc1OC1(C(=O)O)CCN(c2nc(C)cnc2C)CC1 | 56.5%
83 | CN1Cc2c(C(=O)NC3CCCCC3)ncn2-c2ccccc2S1(=O)=O | 43.4%
84 | Cc1cc(C(=O)NCCN2CCCC(C)C2)nn1C(C)(C)C (centres undefined) | -5.26%
85 | Cc1ccc(CN2CCn3c(C(=O)N(C)C)cnc3C2)cc1 | 41.6%
86 | Cc1noc(C)c1CN1C[C@H](OCC2CC2)[C@H]2COC[C@H]21 | -41%
87 | Cc1cc(-c2ccc(=O)n(C3CCN(C(=O)C4CC4)CC3)n2)c(C)o1 | 23%
88 | O=C(c1ccccn1)N1CCc2c(nc(N3CCCC3)[nH]c2=O)C1 | 50%
89 | CS(=O)(=O)N1C[C@H]2CCCN(Cc3ccsc3)[C@H]2C1 | 21.6%
90 | CC(C)CCN1CCc2nc(N3CCOCC3)nc(NC(C)C)c2C1 | 70.2%
91 | Cc1ccc(C(=O)NC2CCN(Cc3noc(C(C)(C)C)n3)CC2)s1 | -42.8%
92 | CC(C)CN1C[C@@H]2C(=O)N(C)C3(CCN(C(=O)C(C)C)CC3)[C@@H]2C1 | -40.5%
93 | COc1cccc2ccn(CCC(=O)N3CCCC(C(=O)O)C3)c12 (centres undefined) | -19.7%
94 | Cc1noc(C)c1CN1CC[C@H]2C[C@H](c3nccs3)O[C@@H]2C1 | 40.4%
95 | Cc1ccc(NC(=O)N2CCN(Cc3ccccn3)CC2)cc1Cl | 42.1%
96 | Cc1ccc2c(c1)c(C)cc(=O)n2CCC#N | 11.2%
97 | CCC(CNC(=O)c1cncc(Br)c1)N1CCc2ccccc2C1 (centres undefined) | 66.3%
98 | Cc1cc(C)n(CCC(=O)N2CCCC(c3cc(C(N)=O)[nH]n3)C2)n1 (centres undefined) | 16.8%
99 | CC(=O)N1CCO[C@@H]2CN(S(=O)(=O)c3cccs3)CC[C@@H]2C1 | 21.6%
100 | O=C(CN1C(=O)c2ccccc2CS1(=O)=O)c1ccc(Cl)cc1 | 55.4%
101 | Cc1cc(C(=O)N2CCCN(Cc3nccn3C)CC2)no1 | 22.3%
102 | c1cn(CCNc2nc(NC3CC3)nc3c2CCNCC3)nn1 | 53.6%
103 | CCCc1cc(C(=O)N2CCCC(n3ccnc3C)C2)[nH]n1 (centres undefined) | 10.8%
104 | O=C(c1cc(-n2cccn2)ccc1Cl)N1CCC(N2CCCC2=O)CC1 | 18.5%
